# Laboratory results reported in PubChem BioAssay AID2061319 (National Center for Advancing Translational Sciences (NCATS), 2025).
# Results filed as inconclusive are left out. A number with no mark means an inactive call. The source made the active and inactive calls. Calls follow the shape of the dose curve; as a rule, active = well fitted inhibition curve with a large enough effect; inconclusive = small, poorly fitted or top-dose-only effect; inactive = flat fitted curve, though single readings scatter. Square brackets hold non-standard residues; d marks the D form. Peptide text beside a SMILES is read from it. Dolaproine = CO[C@@H]([C@@H]1CCCN1)[C@@H](C)C(=O)O; Dil = CC[C@H](C)[C@H](NC)[C@@H](CC(=O)O)OC; NMeV = CN[C@H](C(=O)O)C(C)C
# Assay: Identification of antibody-drug conjugate (ADC) payloads which are substrates of ATP-binding cassette drug efflux transporters: ABCG2-H460-MX20 cell line with Ko143
# Settings: H460-MX20 (ABCG2) + Ko143, CellTiter-Glo viability, 48 h; series mostly up to 28.7 µM; activity change, negative = cytotoxicity: at the top concentration
# Excerpt: Antibody-drug conjugates (ADCs) feature an antibody recognizing a specific protein joined to a potent toxic payload. Numerous antibody-drug conjugates have received FDA approval; however, clinical resistance arises. Resistance mechanisms include decreased expression or mutation of the antibody target, impaired payload release, or increased expression of ATP-binding cassette (ABC) efflux transporters associated with multidrug resistance. We therefore sought to characterize the interaction of ABC multidrug transporters with ADC payloads. We performed a high-throughput screen with 27 common ADC payloads using cells lines expressing ABC transporters P-glycoprotein (P-gp, encoded by ABCB1) or ABCG2 (encoded by ABCG2). Confirmatory assays were also performed using cells transfected to express P-gp, ABCG2, or MRP1 (encoded by ABCC1). Several commonly used ADC payloads were substrates of P-gp, including calicheamicin gamma1, monomethyl auristatin E, DM1, and DM4. All the pyrrolobenzodiazepines tested - SJG136, SGD-1882, SG2057, and SG3199 - were substrates of P-gp, ABCG2, and MRP1. […] These findings highlight the risk of transporter-mediated resistance with certain ADC payloads and underscore the importance of selecting payloads that evade ABC transporter recognition in future ADC development.
# HEK-293 cells were transfected with empty vector (pcDNA) or vector containing the human ABCB1 (MDR-19), ABCG2 (R-5), or ABCC1 gene (MRP1) and were maintained in EMEM with 2 mg/mL G418 added to maintain transporter expression. The HeLa derivative KB-3-1 and the P-gp overexpressing KB-8-5-11 subline were maintained in DMEM; KB-8-5-11 additionally received 100 ng/mL colchicine. H460 parental cells were obtained from the Division of Cancer Treatment and Diagnosis Tumor Repository, National Cancer Institute at Frederick, MD and were cultured in RPMI. The ABCG2 expressing subline H460 MX20 was generated by selecting H460 cells in 20 nM mitoxantrone. Media in all cases was supplemented with 10% FBS and 1% penicillin-streptomycin. We explored 27 common ADC payloads, in two orthogonal, paired cell line sets-a drug selected and transfected set for each transporter--to identify substrates of the ABC transporters P-gp and ABCG2. Compounds were sourced from Levena Biopharma (San Diego, CA), Selleck Chem (Houston, TX), ChemieTek (Indianapolis, IN), or Microsource Discovery Systems (Gaylordsville, CT). Screening was performed as previously described. Briefly, cells were plated at a density of 500 cells/well in 1536 well plates with compounds added using a 1536-head pin tool (Kalypsys, San Diego CA). Cells were incubated with cytotoxic drugs and processed with CellTiter Glo reagent (Promega, Madison, WI) to determine viability after 48 hours. P-gp substrates were identified by comparing compound activity between paired sets of low-expressing (sensitive) and over-expressing (resistant) cell lines.
SMILES,Potency,"activity change, negative = cytotoxicity [%]"
CCc1c2c(nc3ccc(O)cc13)-c1cc3c(c(=O)n1C2)COC(=O)[C@]3(O)CC,150 nM (active),
COc1cccc2c1C(=O)c1c(O)c3c(c(O)c1C2=O)C[C@@](O)(C(=O)CO)C[C@@H]3O[C@H]1C[C@H](N)[C@H](O)[C@H](C)O1,598 nM (active),
CC[C@H](C)[C@@H]([C@@H](CC(=O)N1CCC[C@H]1[C@H](OC)[C@@H](C)C(=O)N[C@@H](Cc1ccccc1)C(=O)O)OC)N(C)C(=O)[C@@H](NC(=O)[C@@H](NC)C(C)C)C(C)C (H-[NMeV]V[Dil][Dolaproine]F-OH),15000 nM (active),
CCN(C(C)=O)[C@H]1CO[C@@H](O[C@H]2[C@H](O[C@H]3C#C/C=C\C#C[C@]4(O)CC(=O)C(NC(=O)OC)=C3/C4=C\CSSSC)O[C@H](C)[C@@H](NO[C@H]3C[C@H](O)[C@H](SC(=O)c4c(C)c(I)c(O[C@@H]5O[C@@H](C)[C@H](O)[C@@H](OC)[C@H]5O)c(OC)c4OC)[C@@H](C)O3)[C@@H]2O)C[C@@H]1OC,13.4 nM (active),
CCN[C@H]1CO[C@@H](O[C@H]2[C@H](O[C@H]3C#C/C=C\C#C[C@]4(O)CC(=O)C(NC(=O)OC)=C3/C4=C\CSSSC)O[C@H](C)[C@@H](NO[C@H]3C[C@H](O)[C@H](SC(=O)c4c(C)c(I)c(O[C@@H]5O[C@@H](C)[C@H](O)[C@@H](OC)[C@H]5O)c(OC)c4OC)[C@@H](C)O3)[C@@H]2O)C[C@@H]1OC,3.8 nM (active),
CN(C)CCOc1ccc2[nH]c(C(=O)N3C[C@@H](CCl)c4c3cc(O)c3ccccc43)cc2c1,0.5 nM (active),
CC(C)(C)OC(=O)Nc1ccc2[nH]c(C(=O)N3C[C@@H](CCl)c4c3cc(O)c3ccccc43)cc2c1,6.7 nM (active),
CC[C@H](C)[C@@H]([C@H](N)CC(=O)N1CCC[C@H]1[C@H](OC)[C@@H](C)C(=O)N[C@@H](Cc1ccccc1)c1nccs1)N(C)C(=O)[C@@H](NC(=O)[C@@H](NC)C(C)C)C(C)C,,-17.3
COc1cccc2c1C(=O)c1c(O)c3c(c(O)c1C2=O)C[C@@](O)(C(=O)CO)C[C@@H]3O[C@H]1C[C@H]2[C@H](O[C@@H]3[C@@H](OC)OCCN32)[C@H](C)O1,0.2 nM (active),
COC(=O)c1cc2c3c(cc(O)c2[nH]1)N(C(=O)c1cc2cc(OC)c(OC)c(OC)c2[nH]1)CC3CCl (stereo not given),0.8 nM (active),
